According to PubChem BioAssay (NCI):
The panel holds about 79,000 compounds, 15% with a hit somewhere; the sample as a whole holds those more often. Values without a mark were called inactive. Active and inactive are the calls of the source. Cut-off read from the data, not from the text of the source: active = growth inhibition above about 70%; inactive = the rest.

How the values were obtained:
[1] = NCI Yeast Anticancer Drug Screen. Data for the rad50 strain (AID 155);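 note: 0% = growth of vehicle-only cultures of the same strain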; conditions: S. cerevisiae rad50 strain growth inhibition; at 50.0 µM; stronger effect = higher value
Summary of the method: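 Genetically altered yeast (DNA repair pathway); compound treatment; growth inhibition vs vehicle ctrl.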

[2] = NCI Yeast Anticancer Drug Screen. Data for the mec2-1 strain (AID 157); conditions: S. cerevisiae mec2-1 strain, at 50.0 µM, stronger effect = higher value
Summary of the method: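 Growth inhibition is read against vehicle-treated controls after compound exposure of the mec2-1 yeast strain, which is defective in DNA damage repair or cell cycle control.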

[3] = NCI Yeast Anticancer Drug Screen. Data for the sgs1 mgt1 strain (AID 161);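 note: 0% = growth of cultures given vehicle only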; conditions: S. cerevisiae sgs1 mgt1 strain, at 50.0 µM, stronger effect = higher value
Summary of the method: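 Yeast cells carrying a defined DNA-repair defect were exposed to test compounds. Growth inhibition was measured relative to vehicle-treated controls.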

[4] = NCI Yeast Anticancer Drug Screen. Data for the cln2 rad14 strain (AID 165);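 note: 0% = growth equal to vehicle treated cultures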; conditions: S. cerevisiae cln2 rad14 strain, at 50.0 µM, stronger effect = higher value
Summary of the method: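 Growth inhibition, relative to vehicle-treated controls, is the read-out. The test organism is a yeast strain with defined genetic alterations, cln2 rad14.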

[5] = NCI Yeast Anticancer Drug Screen. Data for the bub3 strain (AID 167); conditions: S. cerevisiae bub3 mutant strain, at 50.0 µM, stronger effect = higher value
Summary of the method: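 Yeast carrying a defined mutation is treated with each compound, and growth is compared with that of vehicle-exposed cells to give inhibition.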

[6] = NCI Yeast Anticancer Drug Screen. Data for the mlh1 rad18 strain (AID 175); conditions: S. cerevisiae mlh1 rad18 strain growth inhibition; at 50.0 µM; stronger effect = higher value
Summary of the method: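 Cells of a genetically altered yeast strain, deficient in DNA damage repair, were treated with compound. Their growth was then compared with that of vehicle-treated cultures to give inhibition.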

Row | Structure (SMILES) | growth inhibition [1] | growth inhibition [2] | growth inhibition [3] | growth inhibition [4] | growth inhibition [5] | growth inhibition [6]
1 | CC(C)NC(=O)c1ccc(CBr)cc1 | 0.8% | 9.05% | -10.1% | 9.8% | 10.4% | 14.3%
2 | CCCCCCc1cc(-c2cc(CCCCCC)nc(N)n2)nc(N)n1 | -4.25% | 7.05% | 0% | 4.55% | -9.1% | 16.4%
3 | O=C(O)c1cc(=O)[nH]c(SCc2ccc(Cl)cc2Cl)n1 | -14.4% | 14.5% | -7.05% | -10.2% | 9.6% | -1.35%
4 | COCn1c2ccc(OC(C)=O)cc2c2c(=O)oc(N(C)C)nc21 | -14.8% | -31.6% | -29.4% | -5.5% | -11.6% | -11.7%
5 | CNNC(=NS(=O)(=O)c1cc(C#N)c(NNC)cc1S)NNC | 6.05% | -3.95% | -11.3% | -36.5% | -8.45% | 12.3%
6 | O=C(COc1ccc(Cl)cc1)OCCCl | 10% | 8.3% | 9.1% | 0.35% | 9.3% | 8.3%
7 | O=c1[nH]c(=O)n(C2CC(O)C(CO)O2)cc1Cl (stereo unspecified) | 0.75% | -11.1% | 2.9% | 11.8% | 1.45% | 2.25%
8 | COC(=O)CCC1=C(C)C2=NC1=CC1=NC(=CC3=NC(=Cc4[nH]c(/c(=C\O)c4C)=C2)C(C=O)=C3C)C(C)=C1CCC(=O)OC | 28.1% | 16.5% | 32.2% | 26.9% | 9.15% | 11.6%
9 | O=C1OC(=O)C(Cl)=C1Cl | 16.6% | -10.5% | 28.8% | 10.7% | 9.4% | 22.3%
10 | COc1cc(C(c2ccc(N(Cc3ccccc3)Cc3ccccc3)cc2NC(C)=O)c2ccc(N(Cc3ccccc3)Cc3ccccc3)cc2NC(C)=O)ccc1O | 2.75% | 2.05% | -11.4% | -8.2% | -5.1% | 38.2%
11 | CCCCCCCCCCCCc1c2ccccc2cc2ccccc12 | 3.55% | -3.8% | -4.7% | -11.4% | 25.1% | 9.5%
12 | COC(=O)CC(C)(O)CCCC(C)C (stereo unspecified) | 11.2% | -5.15% | 16.9% | -17.9% | 3.9% | -14.2%
13 | Cn1c(=O)c2[nH]c(=S)n(C)c2n(C)c1=O | 31.8% | -8.35% | -2% | 11.2% | -13.6% | 15.5%
14 | CCCCCCCCCCCCCCCC[Si](Cl)(Cl)Cl | -0.6% | -10.7% | -5.85% | -22.6% | 2.95% | 10.1%
15 | CN(C)Cc1ccccc1COC(=O)c1ccccc1 | 19.1% | 20.1% | 26.1% | 11.4% | 17.4% | 17.5%
16 | CC(=O)N1CN2C(=O)CCC2c2ccccc21 (stereo unspecified) | -7.85% | 1.4% | -14.2% | 9.25% | -21.5% | -48.2%
17 | COc1cc2c(cc1O)C(C)C(c1ccccc1)O2 (stereo unspecified) | 3.95% | 4.8% | 9.45% | -21.1% | 7.15% | 13.2%
18 | CCOc1ccc2[nH]c(C)c(CC(=O)O)c2c1 | -3.7% | -9.25% | -13.5% | -16.4% | 9.3% | -7.2%
19 | O=C(COc1c(Cl)cc(Cl)c2ccccc12)NC1c2ccccc2Oc2ccccc21 | 22.6% | 0.4% | 34.1% | 7.45% | 10.2% | 14.4%
20 | CC(C)(C)C1(C#N)C(=O)N(c2ccc(Cl)cc2)C12c1ccccc1-c1ccccc12 (stereo unspecified) | 4.55% | 9.55% | 6.45% | 19.2% | -4.5% | 20.4%
21 | OC1CC2CCCCC2CC1c1ccccc1 (stereo unspecified) | 14.1% | 3.1% | -15.3% | -0.05% | 27.4% | 33.5%

Row | Structure (SMILES) | growth inhibition [1] | growth inhibition [2] | growth inhibition [3] | growth inhibition [4] | growth inhibition [5] | growth inhibition [6]
22 | CCCCCCCCCC1OCCC(C)O1 (stereo unspecified) | 20.2% | 9.95% | -0.6% | -20.9% | 9.5% | 21.2%
23 | CN1C(=O)Cc2ccccc21 | 9.9% | -7.25% | -13.3% | 11.5% | 20.8% | -1.05%
24 | Oc1ccc(-c2nnc(-c3ccc(O)cc3)nn2)cc1 | 10.8% | 17.4% | 21.1% | 17.4% | 23.2% | 10.9%
25 | CCCCn1[nH]c(=O)ccc1=O | 16.9% | 7.6% | 1.9% | 11.4% | -8.45% | -3.3%
26 | C/C(=N/OCCC(=O)O)C1CC1 | -2.85% | -1.65% | -1.35% | 11.8% | 7.9% | -17.6%
27 | O=C(OC[P+](c1ccccc1)(c1ccccc1)c1ccccc1)c1ccccc1 | 44% | 47.1% | 44.9% | 33.8% | 38.6% | 81.2% (active)
28 | COC(=O)N1C(C#N)=CCc2ccccc21 | 26.4% | 31.2% | 16.9% | -6.25% | 3.8% | 5.65%
29 | COc1cc2ccccc2ccc1=O | 13.4% | 7.95% | -6.45% | -3.55% | 13.6% | 4.5%
30 | CCCCCCCCn1nnnc1C(F)(F)F | -3.1% | 8.45% | 6.75% | -15.1% | 1.45% | -0.45%
31 | O=C1CC2C(=O)N(Cc3ccccc3)C1C=C2S(=O)(=O)c1ccccc1 (stereo unspecified) | -15.7% | 21.6% | 36.8% | 4.25% | -1.3% | 4.9%
32 | COc1cc2c3c(c1)SC(C)C(=O)N3CCN2 (stereo unspecified) | -7.85% | -19.9% | 2.55% | 10.2% | -3.5% | 6.55%
33 | CC(C)(C)CC(C)(C)[N+](=O)[O-] | -1.15% | -14.6% | 2.75% | 6.85% | -3.25% | 18.4%
34 | Nc1ncc2c(n1)-c1ccccc1OC2N1CCOCC1 (stereo unspecified) | 28% | 2.15% | -0.45% | 2% | -22.6% | -7.8%
35 | CCOC(=O)C1=C(C(=O)c2ccc(OC)cc2)C(c2ccc(OC)c(OC)c2)C(C(=O)c2ccc(OC)cc2)=C(C(=O)OCC)N1 | -44.4% | -20% | -32.2% | -24.6% | -23% | -18.8%
36 | N#CC(NC12CC3CC(CC(C3)C1)C2)c1ccccc1C(F)(F)F (stereo unspecified) | -18.6% | 7.3% | -30.9% | 10.4% | -30.1% | -12.9%
37 | CCCCONC(N)=O | -12.2% | -11.1% | -23.4% | 7.75% | -5.15% | -5.95%
38 | CCOC(=O)C(/C(=N/NC(=O)OC)C(=O)Nc1ccc(C(C)=O)cc1)c1cnc2ccccc2n1 (stereo unspecified) | 0.9% | -40.9% | -26.6% | 26.1% | -1.5% | 0.25%
39 | CC(C)CCC(C)c1ccncc1 (stereo unspecified) | 11.7% | 0.4% | -7.05% | -6.5% | 3.35% | 0.45%
40 | COc1ccccc1NC(=S)N1CCC(CCCC2CCN(C(=S)Nc3ccccc3OC)CC2)CC1 | -30.3% | -22.9% | -9.75% | -11.8% | -20.9% | -13.2%
41 | CCOC(=O)C1(C(=O)OCC)CSC1 | -16.6% | -5.45% | -17.1% | 3.85% | -17.8% | -22.3%
